Here are results for 35 molecules from PubChem BioAssay (NCATS).

Each structure is given as a SMILES string. Records with an inconclusive call do not appear. A call without a number means that no potency is given here. Calls of active or inactive are those of the source. Calls come from the whole dose curve; as a rule, active = well fitted curve in the direction sought with a large enough effect; inconclusive = small, poorly fitted or top-dose-only effect, or another doubt; inactive = no such curve, though single readings can be large; an effect the other way counts as inactive or inconclusive.

One test can be described thus: S16 Schwann cell viability assay (CellTiter-Glo assay) (AID 624031).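 Note: cellular ATP luminescence as a viability measure; nearly all actives have a fitted effect of over 70% in size.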 The settings on record: S16 rat Schwann cells viability, 24 h; series mostly up to 57.5 µM. The procedure, abridged: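 Luminescent ATP read-out (CellTiter-Glo) after 24 h compound exposure of native S16 rat Schwann cells at 37 °C. Signals were normalized between cell-free wells and DMSO-treated cells, set as 0% activity.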
Consider `C/C=C/C=N/NC(=O)c1ccncc1`, for which the Potency result is “inactive”.
The same measure, in the same setting: for `CC(C)Nc1cccnc1N1CCN(C(=O)c2cc3cc(NS(C)(=O)=O)ccc3[nH]2)CC1` the value was “inactive”; for `CCCCNc1ccc(C(=O)OCCOCCOCCOCCOCCOCCOCCOCCOCCOC)cc1`, “inactive”; for `CN1CCN(c2c(F)cc3c(=O)c(C(=O)O)cn4c3c2SCC4)CC1`, “inactive”.
With `OCc1ccccn1`, the Potency entry was “inactive”.
Same read-out and setting: for `COc1cc(C(=O)NCc2ccc(OCCN(C)C)cc2)cc(OC)c1OC` the value was “inactive”; for `OC(C#CCN1CCCC1)(c1ccccc1)c1ccccc1`, “inactive”.
Still for that read-out and setting: for `CCCCNC(=O)NS(=O)(=O)c1ccc(N)cc1` the value was “inactive”.
As to `CCC(CC)(CC(=O)Nc1cccc(/C=C/c2nc(C3CCC3)cs2)c1)C(=O)O`, the Potency entry was “inactive”.
On the same count and under the same terms, for `NC(N)=NCc1cccc(I)c1` the value was “inactive”.
As to `CC(=O)O[C@H]1C[C@@H]2CC[C@@H]3[C@H](CC[C@@]4(C)[C@H]3C[C@H]([N+]3(C)CCCCC3)[C@@H]4OC(C)=O)[C@@]2(C)C[C@@H]1N1CCCCC1`, the Potency entry was “inactive”.
On to `CCCCN=C(N)N=C(N)N`, for which the Potency entry is “inactive”.
Same read-out and setting: for `O=C(O)P(=O)(O)O` the value was “inactive”; for `Nc1nc(-c2ccccc2)c(Br)c(=O)[nH]1`, “inactive”.
On the same count and under the same terms, for `CC1CCc2c(N3CCC(O)CC3)c(F)cc3c(=O)c(C(=O)O)cn1c23` (stereo not given) the value was “inactive”; for `CCNC(=O)NCc1cccc(Cl)c1`, “inactive”; for `CC(=O)OC[C@H]1O[C@@H](n2ncc(=O)[nH]c2=O)[C@H](OC(C)=O)[C@@H]1OC(C)=O`, “inactive”.
On the same count and under the same terms, for `COc1cc(N)c(Cl)cc1C(=O)NC1CCN(Cc2ccccc2)CC1` the value was “inactive”.
`CCOc1ccccc1OCCN[C@H](C)Cc1ccc(OC)c(S(N)(=O)=O)c1`: the Potency result was “inactive”.
Consider `O=C1C(CCS(=O)c2ccccc2)C(=O)N(c2ccccc2)N1c1ccccc1` (stereo not given), for which the Potency entry is “inactive”.
Take `Nc1ccc(S(=O)(=O)NCc2ccccc2)cc1`: the Potency result was “inactive”.
The same measure, in the same setting: for `CC(C)[N+](C)(C)CC(O)COc1cccc2ccccc12` (stereo not given) the value was “inactive”.
On to `NS(=O)(=O)c1ccc(Cl)c(S(N)(=O)=O)c1`, for which the Potency result is “inactive”.
On the same count and under the same terms, for `COc1ccc2c(c1)c1c3n2CCN(C)C3=NCC1` the value was “inactive”; for `COc1ccc(-c2cc(C(F)F)nn2-c2ccc(S(N)(=O)=O)cc2)cc1F`, “inactive”.
`Cc1cccc(C)c1NC(=O)CN1CCCCCC1`: the Potency result is “inactive”.
On the same count and under the same terms, for `COc1ccc(/C=N/NC(=O)c2ccncc2)cc1OC` the value was “inactive”; for `Nc1ccc(S(=O)(=O)Nc2cnc3ccccc3n2)cc1`, “inactive”; for `O=C(NC1CCN(CCc2c[nH]c3ccccc23)CC1)c1ccccc1`, “inactive”.
On the same count and under the same terms, for `C#C[C@]1(O)CC[C@H]2[C@@H]3CCc4cc(OC)ccc4[C@H]3CC[C@@]21C` the value was “inactive”; for `O=C(O)C(Cc1cc(I)c(O)c(I)c1)c1ccccc1` (stereo not given), “inactive”.
For the molecule `CC(=O)Oc1ccc(C)cc1`, the Potency result was “inactive”.
The same measure, in the same setting: for `O=C1C(O)=C(O)C(=O)C(O)=C1O` the value was “inactive”.
On the same count and under the same terms, for `NC(=O)C1(N2CCCCC2)CCN(CCCC(=O)c2ccc(F)cc2)CC1` the value was “inactive”; for `CC(=O)NO`, “inactive”.

The next test is described as follows: S16 Schwann cell PMP22 intronic element firefly luciferase assay (AID 624032). Note: nearly all actives have a fitted effect of over 30% in size. Note: potency is the fitted concentration of half-maximal effect. As to conditions: S16 rat Schwann cells, PMP22 element FLuc, 24 h; series mostly up to 57.5 µM. The procedure, abridged:
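Rat S16 Schwann cells stably carrying firefly luciferase driven by a PMP22 intronic element, in 10% FBS, treated 24 h at 37 C. ONE-Glo luminescence normalized to PTC124 control and DMSO (0%); curves classed by r2, magnitude and activity.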
As to `C/C=C/C=N/NC(=O)c1ccncc1`, the Potency result is “inactive”.
Regarding `CC(C)Nc1cccnc1N1CCN(C(=O)c2cc3cc(NS(C)(=O)=O)ccc3[nH]2)CC1`, the Potency was 14.4 µM (active).
Same read-out and setting: for `CCCCNc1ccc(C(=O)OCCOCCOCCOCCOCCOCCOCCOCCOCCOC)cc1` the value was “inactive”; for `CN1CCN(c2c(F)cc3c(=O)c(C(=O)O)cn4c3c2SCC4)CC1`, “inactive”.
On to `OCc1ccccn1`, for which the Potency result is “inactive”.
For the molecule `COc1cc(C(=O)NCc2ccc(OCCN(C)C)cc2)cc(OC)c1OC`, the Potency entry was “inactive”.
`OC(C#CCN1CCCC1)(c1ccccc1)c1ccccc1`: the Potency entry was “inactive”.
Same read-out and setting: for `CCCCNC(=O)NS(=O)(=O)c1ccc(N)cc1` the value was “inactive”; for `CCC(CC)(CC(=O)Nc1cccc(/C=C/c2nc(C3CCC3)cs2)c1)C(=O)O`, “inactive”; for `NC(N)=NCc1cccc(I)c1`, “inactive”.
For `CC(=O)O[C@H]1C[C@@H]2CC[C@@H]3[C@H](CC[C@@]4(C)[C@H]3C[C@H]([N+]3(C)CCCCC3)[C@@H]4OC(C)=O)[C@@]2(C)C[C@@H]1N1CCCCC1`, the Potency result was “inactive”.
On the same count and under the same terms, for `CCCCN=C(N)N=C(N)N` the value was “inactive”; for `O=C(O)P(=O)(O)O`, “inactive”.
`Nc1nc(-c2ccccc2)c(Br)c(=O)[nH]1`: the Potency result is “inactive”.
Still for that read-out and setting: for `CC1CCc2c(N3CCC(O)CC3)c(F)cc3c(=O)c(C(=O)O)cn1c23` (stereo not given) the value was “inactive”; for `CCNC(=O)NCc1cccc(Cl)c1`, “inactive”.
`CC(=O)OC[C@H]1O[C@@H](n2ncc(=O)[nH]c2=O)[C@H](OC(C)=O)[C@@H]1OC(C)=O`: the Potency entry was “inactive”.
The same measure, in the same setting: for `COc1cc(N)c(Cl)cc1C(=O)NC1CCN(Cc2ccccc2)CC1` the value was “inactive”; for `CCOc1ccccc1OCCN[C@H](C)Cc1ccc(OC)c(S(N)(=O)=O)c1`, “inactive”.
`O=C1C(CCS(=O)c2ccccc2)C(=O)N(c2ccccc2)N1c1ccccc1` (stereo not given): the Potency entry was “inactive”.
On the same count and under the same terms, for `Nc1ccc(S(=O)(=O)NCc2ccccc2)cc1` the value was “inactive”.
On to `CC(C)[N+](C)(C)CC(O)COc1cccc2ccccc12` (stereo not given), for which the Potency result was “inactive”.
Still for that read-out and setting: for `NS(=O)(=O)c1ccc(Cl)c(S(N)(=O)=O)c1` the value was “inactive”; for `COc1ccc2c(c1)c1c3n2CCN(C)C3=NCC1`, “inactive”.
The same measure, in the same setting: for `COc1ccc(-c2cc(C(F)F)nn2-c2ccc(S(N)(=O)=O)cc2)cc1F` the value was “inactive”; for `Cc1cccc(C)c1NC(=O)CN1CCCCCC1`, “inactive”.
Still for that read-out and setting: for `COc1ccc(/C=N/NC(=O)c2ccncc2)cc1OC` the value was “inactive”; for `Nc1ccc(S(=O)(=O)Nc2cnc3ccccc3n2)cc1`, “inactive”; for `O=C(NC1CCN(CCc2c[nH]c3ccccc23)CC1)c1ccccc1`, “inactive”.
As to `C#C[C@]1(O)CC[C@H]2[C@@H]3CCc4cc(OC)ccc4[C@H]3CC[C@@]21C`, the Potency result was “inactive”.
On the same count and under the same terms, for `O=C(O)C(Cc1cc(I)c(O)c(I)c1)c1ccccc1` (stereo not given) the value was “inactive”; for `CC(=O)Oc1ccc(C)cc1`, “inactive”.
On the same count and under the same terms, for `O=C1C(O)=C(O)C(=O)C(O)=C1O` the value was “inactive”.
Same read-out and setting: for `NC(=O)C1(N2CCCCC2)CCN(CCCC(=O)c2ccc(F)cc2)CC1` the value was “inactive”; for `CC(=O)NO`, “inactive”.
